HSF1 inhib: HSF1 inhibitors in luciferase reporter cells, primary screen, cell-based, NIH3T3, luminescence | hit rate 0.77% among 300,000 | AID 2098, 2009 | activity change, negative = inhibition, % at 7.5 µM (by protocol) | NIH3T3-HGL HSE-luciferase, MG132-induced, luminescence 8 h; stronger effect = lower value;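 active means more than half of replicate wells show activity change below -50%, luminescence cut by over half; inconclusive means some wells, but at most half, below -50%; inactive means no replicate well below -50%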;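 further: luciferase reports HSF-1 transcriptional activity via heat shock element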
Platelet DG rel: inhibitors of platelet dense granule secretion, primary screen, cell-based, MLPCN, human platelets. human platelet-rich plasma, SFLLRN dense granule ATP release, luminescence. inhibition, %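 (compounds screened at 7.5 µM in platelet-rich plasma)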. hit rate 0.22% among 300,000;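 active means mean replicate score, as percent of positive control, at or above 50; inconclusive means mean below 50 but at least one replicate at or above 50; inactive means mean and every replicate below 50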
HSP90 refold inh: HSP90 inhibitors, primary screen, cell lysate, luminescence. Heat shock protein HSP 90 (rabbit reticulocyte lysate; luciferase refolding). Rabbit reticulocyte lysate, luciferase refolding luminescence, 3 h. inhibition, % at 5.6 µM. hit rate 0.91% among 290,000. AID 1789, 2009;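 active means inhibition above the screen-wide mean plus 3 SD, computed separately per campaign, cut at about 16% in these data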;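 further: inhibitors lower the luminescence because luciferase stays unfolded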
HSF-1 act: HSF-1 activators, primary screen, NIH3T3-HGL cells, MG132 stress, luminescence, single point. NIH3T3-HGL HSF-1 luciferase reporter, 8 h; 100% = twice DMSO control signal. AID 504408, 2011. hit rate 1.7% among 300,000. activation, % at 9 µM;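 active means mean replicate activation of at least 50% with a set share of replicates each reaching 50%; inconclusive means only one of those two conditions met; inactive means mean below 50% and too few replicates reaching it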
dFosB act: activators of delta FosB homodimer, primary screen, biochemical, fluorescence polarization, TAMRA-CDK5 oligo, single point; Protein FosB (Mus musculus), P13346; AID 493131, 2011; purified delta FosB; percent of positive-control signal above neutral wells; hit rate 0.99% among 340,000; activation, % at 25 µM;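 active means mean activation above about 17%, with every replicate also reaching it, limit read from the data, passing the limit was not always enough; inconclusive means only one of the two conditions met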
Target sequence (P13346 whole entry, looked up): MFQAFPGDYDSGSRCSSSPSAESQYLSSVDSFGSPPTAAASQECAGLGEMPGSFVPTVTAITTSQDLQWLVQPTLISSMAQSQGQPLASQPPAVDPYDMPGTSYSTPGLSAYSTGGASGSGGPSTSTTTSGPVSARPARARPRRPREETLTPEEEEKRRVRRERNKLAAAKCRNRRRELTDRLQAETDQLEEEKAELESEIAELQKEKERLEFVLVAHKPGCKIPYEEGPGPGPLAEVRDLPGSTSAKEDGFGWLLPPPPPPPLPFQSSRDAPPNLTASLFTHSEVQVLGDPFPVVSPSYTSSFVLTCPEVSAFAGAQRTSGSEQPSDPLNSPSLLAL
MPTP block: mitochondrial permeability transition pore inhibitors, primary screen, biochemical, isolated mouse mitochondria, absorbance; Ca2+ swelling absorbance, 30 min; inhibition, % at 10 µM; hit rate 1.4% among 360,000;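 active means inhibition of 50% or more, scaled per plate between neutral and stimulator controls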
A number is an active result; – = inactive; ? = inconclusive; · = no result shown. Sampled rows, rich in hits. Any-hit rate of the full collection: about 4.9%.

SMILES	HSF1 inhib	Platelet DG rel	HSP90 refold inh	HSF-1 act	dFosB act	MPTP block
O=C(O)c1cccc(S(=O)(=O)Nc2ccc(O)c(Sc3nc4ccccc4s3)c2)c1	–	–	–	–	–	–
CCC(=O)c1ccc(OCC(O)CN2CCN(c3ccccn3)CC2)cc1 (stereo not given)	–	–	–	–	–	–
Cc1cc([N+](=O)[O-])ccc1NC(=O)CN1C2CCC1CC(NC(=O)NC13CC4CC(CC(C4)C1)C3)C2 (stereo not given)	–	–	–	–	–	–
O=C(Nc1ccc2ccccc2n1)c1ccccc1Br	–	–	–	71	–	–
CCOc1cc2[nH]c(=S)n(Cc3ccc(C(=O)NCC(OC)OC)cc3)c(=O)c2cc1OCC	–	–	–	–	–	–
O=[N+]([O-])c1ccc(-c2nc(-c3ccncc3)no2)cc1	–	–	–	65.0	–	–
CCOc1ccc(NC(=S)NC23CC4CC(CC(C4)C2)C3)cc1	–	–	–	–	–	–
COc1ccc(C2NCCc3c2[nH]c2ccccc32)cc1CN1CCc2cc(OC)c(OC)cc2C1C (stereo not given)	–	–	–	–	63	–
Cc1cc(C)n(Cc2cccc(C(=O)N/N=C/c3ccncc3)c2)n1	–	–	–	–	–	–
O=C(N/N=C/C(Cl)=C\c1ccccc1)c1cnccn1	–	–	–	–	–	–
CCOC(=O)/C=C/C(=O)Nc1nccs1	–	–	–	53.2	–	–
COc1ccc(NS(=O)(=O)c2ccc3ccccc3c2)c2ncccc12	–	–	–	393	–	–
COc1cccc(NC(=O)CSc2nc(O)c(C)c(=O)n2-c2ccc(C)cc2)c1	–	–	–	–	–	–
CN(C)c1ccc(P(=O)(OCc2ccccc2)C(O)c2ccccc2)cc1 (stereo not given)	–	–	–	–	–	–
COC(=O)c1cnc(SCc2ccc(Cl)cc2)n1C	–	–	–	69	–	–
Cc1ccc(-c2cc(C(F)F)nc(S(C)(=O)=O)n2)cc1	–	–	–	304.8	–	–
Cc1ccc2nc(C)cc(Nc3ccc4c(c3)OCCO4)c2c1	–	–	–	–	31	–
CCOC(=O)c1cnn(-c2cc(C)cc(C)c2)c1N	–	–	–	–	–	–
O=C(COc1ccccc1Cl)NC1CC1	–	–	–	–	–	–
O=C1C(=Cc2ccccn2)CCc2ccccc21	·	·	·	·	·	–
COc1ccc(NC(=S)Nc2ccc(OC)cc2OC)c(OC)c1	–	–	–	–	–	–
O=c1[nH]c(/C=C/c2ccc(Br)cc2)nc2ccccc12	–	–	–	65	–	–
Cc1ccc(S(=O)(=O)N2CCCCC2)cc1NC(=O)CSc1ncnc2ccccc12	–	–	–	–	–	–
O=C(NCc1ccccc1)c1cccc(COc2ccccc2Cl)c1	–	–	17	–	–	–
Cc1ccc(N/N=C(\C#N)C(=N)N2CCOCC2)cc1	–	–	–	–	–	–
CN(C)c1ccc(NS(=O)(=O)c2cc(Cl)ccc2Cl)cc1	-56.1	–	–	–	–	–
CCc1nn(C(C)C(=O)NC(C)CCc2ccco2)c(=O)c2cc3occc3n12 (stereo not given)	–	–	–	129	–	–
Cn1nc(-c2ccc(NCCO)c([N+](=O)[O-])c2)c2ccccc2c1=O	–	–	–	–	–	–
Cc1cccc2sc(N(CCCN(C)C)C(=O)c3ccc(S(=O)(=O)N4CCc5ccccc5C4)cc3)nc12	–	–	–	–	62	–

Source: PubChem
